This is part of a sample that, as a whole, favours compounds with a hit. Of some 79,000 tested, about 15% had one in any assay. A number with no mark means an inactive call. The source made the active and inactive calls. Cut-off read from the data, not from the text of the source: active = growth inhibition above about 70%; inactive = the rest.

Experiment [1] can be described thus: NCI Yeast Anticancer Drug Screen. Data for the rad50 strain (AID 155).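 Note: 0% = growth of vehicle-only cultures of the same strain.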 To be noted: S. cerevisiae rad50 strain growth inhibition; at 50.0 µM; hits give high values. The gist of the method: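 Growth of the mutant yeast was measured after compound exposure and referenced to vehicle-treated cultures.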
The nature of experiment [2]: NCI Yeast Anticancer Drug Screen. Data for the mec2-1 strain (AID 157). As to conditions: S. cerevisiae mec2-1 strain, at 50.0 µM, hits give high values. The gist of the method: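 Yeast mec2-1 mutant treated with compound. Readout: growth inhibition vs vehicle controls.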
Experiment [3] can be described thus: NCI Yeast Anticancer Drug Screen. Data for the sgs1 mgt1 strain (AID 161).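 Note: 0% = growth of cultures given vehicle only.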 As to conditions: S. cerevisiae sgs1 mgt1 strain, at 50.0 µM, hits give high values. The gist of the method: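 Genetically altered yeast, compound exposure, growth inhibition relative to vehicle.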
Experiment [4] is described as follows: NCI Yeast Anticancer Drug Screen. Data for the cln2 rad14 strain (AID 165).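 Note: 0% = growth equal to vehicle treated cultures.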 To be noted: S. cerevisiae cln2 rad14 strain, at 50.0 µM, hits give high values. The gist of the method: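 cln2 rad14 yeast strain; compound exposure; growth inhibition read vs vehicle controls.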
Experiment [5] can be described thus: NCI Yeast Anticancer Drug Screen. Data for the bub3 strain (AID 167). As to conditions: S. cerevisiae bub3 mutant strain, at 50.0 µM, hits give high values. Put shortly: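 Whole-cell yeast assay. The mutant strain was incubated with compounds, and growth inhibition was determined by comparison with vehicle-treated cells.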
The nature of experiment [6]: NCI Yeast Anticancer Drug Screen. Data for the mlh1 rad18 strain (AID 175). As to conditions: S. cerevisiae mlh1 rad18 strain growth inhibition; at 50.0 µM; hits give high values. Put shortly:
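Yeast w/ defined DNA-repair lesions; compound exposure; growth vs vehicle controls → % inhibition.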

Regarding `O/N=C(/Cc1ccccc1)CC(O)(C(F)(F)F)C(F)(F)F`, the growth inhibition in experiment [1] was 90.8% (active); in experiment [2], 89.5% (active); in experiment [3], 87% (active); in experiment [4], 85.8% (active); in experiment [5], 86.7% (active); in experiment [6] it was 94.3% (active).

`CCN1CCCC(C#N)(c2ccccc2)CC1` (stereo not given): the growth inhibition in experiment [1] was 14.1%; in experiment [2], 7.45%; in experiment [3], 14.5%; in experiment [4], 8.9%; in experiment [5], 3.2%; in experiment [6], -4.1%.

For `CCOC(=O)c1cnc(SC)nc1Nc1cccc(C)c1`, the growth inhibition in experiment [1] is -13.4%; in experiment [2], -10.4%; in experiment [3], -11.9%; in experiment [4], -18.1%; in experiment [5], 9.1%; in experiment [6] it was -36.1%.

Consider `NC(=O)C(N)Cc1ccc(OCc2ccccc2)c(OCc2ccccc2)c1` (stereo not given), for which the growth inhibition in experiment [1] was 1.4%; in experiment [2], 3.35%; in experiment [3], 7.3%; in experiment [4], -12.8%; in experiment [5], 2.45%; in experiment [6], 26.2%.

Take `O=CC(O)C(O)C(O)C1CNC(=S)O1` (stereo not given): the growth inhibition is 4.9% in experiment [1]; -14.7% in experiment [2]; -10.3% in experiment [3]; -2.25% in experiment [4]; 4.05% in experiment [5]; 6.9% in experiment [6].

Turning to `CC1=C(/C=C/Cl)CC(Cl)C(C)(Cl)C1` (stereo not given), the growth inhibition was -2.25% in experiment [1]; -10.4% in experiment [2]; -4.5% in experiment [3]; 12.5% in experiment [4]; -0.45% in experiment [5]; -45.2% in experiment [6].

Regarding `N#C/C(=N\Nc1ccc(F)cc1)C(=O)C1CC1`, the growth inhibition in experiment [1] was 9.1%; in experiment [2], 9.05%; in experiment [3] it was 5.8%; in experiment [4], 11.3%; in experiment [5] it was 4.3%; in experiment [6], 11.7%.

Take `CCCNC(=S)N/N=C\C(C)=N\Nc1ccc(Cl)cc1`: the growth inhibition is 31.4% in experiment [1]; 16.2% in experiment [2]; 3.15% in experiment [3]; 36% in experiment [4]; 7.5% in experiment [5]; 17.2% in experiment [6].

With `Cc1ccc(N=C(N)NC#N)cc1`, the growth inhibition in experiment [1] is -11.9%; in experiment [2], -46%; in experiment [3], -27.1%; in experiment [4], 16.6%; in experiment [5], -34%; in experiment [6], -7.75%.

For `O=C(Nc1ccccc1)SC1CCCCC1`, the growth inhibition in experiment [1] was -4.6%; in experiment [2] it was 4.95%; in experiment [3], -8.7%; in experiment [4] it was -21.1%; in experiment [5], 3.8%; in experiment [6] it was -1.9%.

Consider `O=C(Nc1ccc(CCO)cc1)Nc1ccc(Cl)cc1[N+](=O)[O-]`, for which the growth inhibition was -6.35% in experiment [1]; 34.9% in experiment [2]; 25.8% in experiment [3]; -18.7% in experiment [4]; 21.6% in experiment [5]; 17.6% in experiment [6].

Take `CCNc1ncnc2sc(SCc3ccccc3)nc12`: the growth inhibition in experiment [1] is -39.3%; in experiment [2], -20.8%; in experiment [3] it was -12.7%; in experiment [4] it was -0.6%; in experiment [5], -31.1%; in experiment [6], -37.1%.

For `C[C@H]1O[C@@H](C(C)(C)C)OC(=O)[C@@H]1C(OC(=O)c1ccccc1)c1cccc2ccccc12` (stereo not given in full), the growth inhibition in experiment [1] was -0.1%; in experiment [2], 3.15%; in experiment [3], 12.1%; in experiment [4], 25.3%; in experiment [5] it was -3.45%; in experiment [6], 8%.

For `Cn1cc(-c2ccccc2)cc1-c1ccccc1`, the growth inhibition in experiment [1] was -11.4%; in experiment [2], 6.6%; in experiment [3] it was -4.5%; in experiment [4], 4.9%; in experiment [5] it was -14.9%; in experiment [6], 9.75%.

As for `CC1(C)OC(C)(C)c2c1nnc(-c1ccccc1[N+](=O)[O-])[n+]2[O-]`, the growth inhibition in experiment [1] was 8.1%; in experiment [2] it was 11.5%; in experiment [3] it was 22.4%; in experiment [4], 12.8%; in experiment [5], 26.9%; in experiment [6], 14.1%.

Take `CN(C)C(=NN)N(C)C`: the growth inhibition in experiment [1] is 0.5%; in experiment [2] it was -2.3%; in experiment [3], 1.55%; in experiment [4], -34%; in experiment [5] it was 3.6%; in experiment [6], -3.9%.

In the case of `CC(C)(CO)NC(=O)c1ccccc1Br`, the growth inhibition is -31.9% in experiment [1]; -11.7% in experiment [2]; -8.6% in experiment [3]; 1.55% in experiment [4]; -13.9% in experiment [5]; 7.8% in experiment [6].

Regarding `COC(=O)C(=O)c1c(-c2cccnc2)[nH]c2ccccc12`, the growth inhibition is 7.3% in experiment [1]; -7.1% in experiment [2]; 1.05% in experiment [3]; -9.05% in experiment [4]; 13.2% in experiment [5]; 4% in experiment [6].

For `CC(=O)NC(C)c1ccc(N=NN2CCCC2)cc1` (stereo not given), the growth inhibition in experiment [1] is 19.6%; in experiment [2], -6%; in experiment [3], 20%; in experiment [4], 19.9%; in experiment [5] it was 25.3%; in experiment [6], -30.5%.

Regarding `CC(=O)Nc1ccc(N)cc1N`, the growth inhibition in experiment [1] was -1.3%; in experiment [2] it was -37.8%; in experiment [3] it was -17.9%; in experiment [4], 29.7%; in experiment [5], -6.35%; in experiment [6], 13.8%.

Source of the values: PubChem BioAssay (NCI).
